Data as given in PubChem BioAssay AID1159580 (chemical genetic matrix, 2015).
In all, about 5,500 compounds went through this assay and about 2,000 (36%) were called active. About 18% were inconclusive and are not listed. No stated cut-off is given here; in the data, active means normalized growth mostly below about 0.91 (no sharp cut-off); inconclusive means no clear call, values can overlap the other calls; inactive means mostly above about 0.92. The list shows a part of the results.

Assay: chemical genetic growth profiling, strain panel (AID 1159580);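 further: tested at 20 µM; growth read once vehicle control cultures reached saturation at 30 °C; 1 = growth at the plate median or of vehicle wells; lower values mean less growth of the strain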
Details: growth OD

Measured: normalized growth

FC(F)(F)c1cccc(N2CCNCC2)c1
inactive: S. cerevisiae deletion strains, locus YJL187C, strain SWE1, hits give low values 0.999 | S. cerevisiae deletion strains, locus YJR043C, strain POL32, hits give low values 1 | S. cerevisiae deletion strains, locus YJR075W, strain HOC1, hits give low values 0.958 | S. cerevisiae deletion strains, locus YKL009W, strain mrt4, hits give low values 1 | S. cerevisiae deletion strains, locus YKL068W, hits give low values 0.997 | S. cerevisiae deletion strains, locus YKL085W, strain MDH1 (second series), hits give low values 0.995 | S. cerevisiae deletion strains, locus YKL085W, strain MDH1, hits give low values 0.995 | S. cerevisiae deletion strains, locus YKL160W, strain elf1, hits give low values 0.988 | S. cerevisiae deletion strains, locus YKL190W, strain CNB1, hits give low values 1.01 | S. cerevisiae deletion strains, locus YKR001C, strain vps1, hits give low values 0.992 | S. cerevisiae deletion strains, locus YKR026C, strain gcn3, hits give low values 1 | S. cerevisiae deletion strains, locus YKR091W, strain srl3, hits give low values 0.997 | S. cerevisiae deletion strains, locus YLL001W, strain dnm1, hits give low values 0.982 | S. cerevisiae deletion strains, locus YLL026W, hits give low values 0.991 | S. cerevisiae deletion strains, locus YLL041C, strain sdh2, hits give low values 1 | S. cerevisiae deletion strains, locus YLR027C, strain aat2, hits give low values 0.993 | S. cerevisiae deletion strains, locus YLR039C, strain RIC1, hits give low values 1.04 | S. cerevisiae deletion strains, locus YLR058C, strain SHM2, hits give low values 1.01 | S. cerevisiae deletion strains, locus YLR102C, strain apc9, hits give low values 0.984 | S. cerevisiae deletion strains, locus YLR221C, strain rsa3, hits give low values 0.993 | S. cerevisiae deletion strains, locus YLR258W, strain gsy2, hits give low values 0.981 | S. cerevisiae deletion strains, locus YLR262C, strain YPT6 (second series), hits give low values 0.981 | S. cerevisiae deletion strains, locus YLR262C, strain YPT6, hits give low values 0.991 | S. cerevisiae deletion strains, locus YLR268W, strain sec22, hits give low values 0.993 | S. cerevisiae deletion strains, locus YLR320W, strain mms22, hits give low values 0.968 | S. cerevisiae deletion strains, locus YLR330W, strain CHS5, hits give low values 1 | S. cerevisiae deletion strains, locus YLR342W, strain FKS1 (second series), hits give low values 0.937 | S. cerevisiae deletion strains, locus YLR342W, strain FKS1, hits give low values 0.997 | S. cerevisiae deletion strains, locus YLR357W, strain rsc2, hits give low values 0.989 | S. cerevisiae deletion strains, locus YLR370C, strain arc18, hits give low values 1.01 | S. cerevisiae deletion strains, locus YLR371W, strain rom2, hits give low values 0.98 | S. cerevisiae deletion strains, locus YLR384C, strain iki3, hits give low values 0.975 | S. cerevisiae deletion strains, locus YLR418C, strain cdc73, hits give low values 0.992 | S. cerevisiae deletion strains, locus YML016C, strain PPZ1, hits give low values 1.01 | S. cerevisiae deletion strains, locus YML032C, strain rad52, hits give low values 0.965 | S. cerevisiae deletion strains, locus YML120C, strain ndi1, hits give low values 0.999 | S. cerevisiae deletion strains, locus YML124C, strain tub3, hits give low values 0.991 | S. cerevisiae deletion strains, locus YMR058W, strain fet3, hits give low values 1.01 | S. cerevisiae deletion strains, locus YMR078C, strain ctf18, hits give low values 0.986 | S. cerevisiae deletion strains, locus YMR125W, strain sto1, hits give low values 0.968 | S. cerevisiae deletion strains, locus YMR129W, hits give low values 1.01 | S. cerevisiae deletion strains, locus YMR205C, strain PFK2, hits give low values 0.965 | S. cerevisiae deletion strains, locus YMR223W, strain ubp8, hits give low values 0.981 | S. cerevisiae deletion strains, locus YMR231W, strain pep5, hits give low values 0.999 | S. cerevisiae deletion strains, locus YMR263W, strain SAP30, hits give low values 0.999 | S. cerevisiae deletion strains, locus YMR307W, strain GAS1, hits give low values 0.996 | S. cerevisiae deletion strains, locus YNL067W, strain RPL9B, hits give low values 1.01 | S. cerevisiae deletion strains, locus YNL071W, strain lat1, hits give low values 0.996 | S. cerevisiae deletion strains, locus YNL153C, strain GIM3, hits give low values 1.01 | S. cerevisiae deletion strains, locus YNL209W, strain ssb2, hits give low values 0.994 | S. cerevisiae deletion strains, locus YNL233W, strain BNI4, hits give low values 1 | S. cerevisiae deletion strains, locus YNL248C, strain rpa49, hits give low values 1 | S. cerevisiae deletion strains, locus YNL250W, strain rad50, hits give low values 1.01 | S. cerevisiae deletion strains, locus YNL271C, strain bni1, hits give low values 0.978 | S. cerevisiae deletion strains, locus YNL298W, strain CLA4, hits give low values 0.992 | S. cerevisiae deletion strains, locus YNL307C, strain MCK1, hits give low values 0.992 | S. cerevisiae deletion strains, locus YNL322C, strain KRE1 (second series), hits give low values 0.986 | S. cerevisiae deletion strains, locus YNR049C, strain mso1, hits give low values 1.01 | S. cerevisiae deletion strains, locus YNR052C, strain pop2, hits give low values 0.985 | S. cerevisiae deletion strains, locus YOL006C, strain TOP1, hits give low values 1.04 | S. cerevisiae deletion strains, locus YOL012C, strain htz1 0.923 | S. cerevisiae deletion strains, locus YOL147C, strain pex11, hits give low values 0.989 | S. cerevisiae deletion strains, locus YOR001W, strain rrp6, hits give low values 0.985 | S. cerevisiae deletion strains, locus YOR061W, strain CKA2, hits give low values 1.01 | S. cerevisiae deletion strains, locus YOR069W, strain VPS5, hits give low values 1 | S. cerevisiae deletion strains, locus YOR070C, strain gyp1, hits give low values 0.995 | S. cerevisiae deletion strains, locus YOR080W, strain dia2, hits give low values 0.98 | S. cerevisiae deletion strains, locus YOR083W, strain WHI5, hits give low values 1.03 | S. cerevisiae deletion strains, locus YOR106W, strain vam3, hits give low values 1 | S. cerevisiae deletion strains, locus YOR136W, strain idh2, hits give low values 0.987 | S. cerevisiae deletion strains, locus YOR144C, strain elg1, hits give low values 0.983 | S. cerevisiae deletion strains, locus YOR184W, strain ser1, hits give low values 1.03 | S. cerevisiae deletion strains, locus YOR265W, strain rbl2, hits give low values 0.993 | S. cerevisiae deletion strains, locus YOR270C, strain vph1, hits give low values 1.07 | S. cerevisiae deletion strains, locus YOR290C, strain snf2, hits give low values 0.973 | S. cerevisiae deletion strains, locus YOR316C, strain cot1, hits give low values 0.997 | S. cerevisiae deletion strains, locus YPL051W, strain arl3, hits give low values 0.993 | S. cerevisiae deletion strains, locus YPL055C, strain LGE1, hits give low values 1 | S. cerevisiae deletion strains, locus YPL078C, strain atp4, hits give low values 1.01 | S. cerevisiae deletion strains, locus YPL106C, strain sse1, hits give low values 0.947 | S. cerevisiae deletion strains, locus YPL240C, strain hsp82, hits give low values 0.989 | S. cerevisiae deletion strains, locus YPR119W, strain clb2, hits give low values 0.984 | S. cerevisiae deletion strains, locus YPR141C, strain kar3, hits give low values 0.988 | S. cerevisiae deletion strains, locus YPR163C, strain tif3, hits give low values 0.989 | S. cerevisiae deletion strains, locus YPR167C, strain met16, hits give low values 0.988 | S. cerevisiae deletion strains, strain wtn01, hits give low values 0.966 | S. cerevisiae strains, strain wild type, hits give low values 1.01
